According to PubChem BioAssay (NCI):
Compounds without any hit were thinned out: in the full panel of roughly 83,000, 20% have a hit.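 48-hour exposure, single concentration, 96-well plates; percent growth endpoint where 0 means no net growth. Active: below 10.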 Calls of active or inactive are those of the source.

The molecules below were run on OVCAR-5 ovarian (assay: NCI-60 one-dose screen, 48 h (100 = growth as untreated, 0 = no growth, -100 = all killed)). Settings: 10 µM unless noted.
Experimental: Growth inhibition of the OVCAR-5 human tumor cell line is measured as a screen for anti-cancer activity. Cells are grown in 96 well plates and exposed to the test compound for 48 hours. Compounds are tested at a single concentration, which is 10^-5 M for most compounds. The reported endpoint is percent growth (GI% or GIPRCNT), where numbers from 0 - 100% represent growth inhibition, and numbers from -100% - 0 represent cell death. For example, a value of 40 represents 60% growth inhibition. A value of 0 means no net growth occurred over the course of the experiment. A value of -40 indicates 40% of cells at the beginning of the experiment died by the end of the experiment. A value of -100 means all cells are dead at the end of the experiment.
NCI-60 Human Tumor Cell Lines Screen was performed using the standard one-dose NCI protocol, which is described in more detail at https://dtp.cancer.gov/discovery_development/nci-60/default.htm.
Compounds with GIPRCNT values below 10 were considered active. Activity score was based on GIPRCNT using the following formula: […]
Score is 0 for GIPRCNT values of 100 or above, 50 for GIPRCNT values of 0, and 100 for GIPRCNT values of -100.

Compound | growth
O=c1[nH]nc(-c2ccccc2)c2c(-c3ccccc3)onc12 | 58.7% (inactive)
CCN(CC)CCN1CC(O)=C(c2nc(-c3ccc(Cl)cc3)cs2)C1=N | 66.4% (inactive)
Cn1cc2c(c1)-c1nc(Nc3ccccc3)ncc1CC2 | 60% (inactive)
CCN1CCN(c2nc(C)cc(NCc3cc(Nc4ccnc5cc(Cl)ccc45)ccc3F)n2)CC1 | 17.8% (inactive)
O=C(O)c1ccc2c(c1Cl)C(=O)c1ccccc1C2=O | 102% (inactive)
CC/C=C\C[C@H](O)C/C=C1/C(=O)C=C[C@@H]1C/C=C\CCCCO | 39.2% (inactive)
CC/C=C\CCC/C=C1/C(=O)C=C[C@@H]1C/C=C\CCCC(=O)O | 72.6% (inactive)
COc1cc(/C=C/C(=O)c2cccc(-n3cc(-c4ccccc4)[nH]c3=O)c2)ccc1O | 61.3% (inactive)
CN1CCN(CCCOc2ccc3nc(Nc4ccc(F)c(F)c4)ccc3c2)CC1 | 41% (inactive)
Cc1ccc(-c2cc3c(cc2O)C2CCCCC2(N2CCOCC2)O3)cc1 (stereo not given) | 110% (inactive)
Cc1nn(-c2ccccc2)c(Oc2ccc(Cl)cc2)c1/C=N\N=c1/sc2ccccc2n1C | 106% (inactive)
O=S(=O)(Nc1cccc(Cl)c1)c1ccc(-c2cnc(C3CC3)o2)cc1 | 37.2% (inactive)
Clc1ccc(-c2c3ccc(=[N+]4CCCCC4)cc-3oc3cc(N4CCCCC4)ccc23)cc1 | -90.3% (active)
Cc1ccc(N(C(=O)CCc2c[nH]c3ccccc23)[C@H](C(=O)Nc2ccc(Cl)cc2)c2cccc([N+](=O)[O-])c2)cc1 | 98.4% (inactive)
COc1cccc(-c2nn(-c3ccccc3)cc2-c2ccnc(NCCNC(=O)c3ccccc3)c2)c1 | 102% (inactive)
O=C(NCCNc1cc(-c2cn(-c3ccccc3)nc2-c2cccc(O)c2)ccn1)Nc1ccccc1 | 92.4% (inactive)
c1ccc(-c2nc([P+](c3ccccc3)(c3ccccc3)c3ccccc3)c(N3CCOCC3)o2)cc1 | 11.1% (inactive)
Oc1c(CN2CCCC2)cc(COCc2ccc(Br)cc2)c2cccnc12 | 29.6% (inactive)
C=CC(=O)Nc1cccc(Oc2nccc(Nc3nnc(C4CC4)s3)n2)c1 | 98.7% (inactive)
O=C(Nc1cccc(Cl)c1)c1cc(N=Nc2ccc([N+](=O)[O-])cc2Cl)ccc1O | 112% (inactive)

Compound | growth
C=CCn1c(C)nc2cc(Nc3nc(N4CCCC4)nc4ccccc34)ccc21 | 123% (inactive)
Cc1ccc(NCCN(C)C)c2c(=O)c3ccccc3sc12 | 62% (inactive)
CNC(=O)CCN1CCN(CC/C=C2\c3ccccc3Sc3ccc(Cl)cc32)CC1 | 96.3% (inactive)
COc1ccc2[nH]c(O)c(C(=Nc3ccc(N(C)C(=O)CN4CCN(C)CC4)cc3)c3ccccc3)c2c1 | 49.2% (inactive)
O=C(O)C1CCC(=O)N1C(=O)OCc1ccccc1 (stereo not given) | 92.6% (inactive)
COc1ccc(CNC(=O)C(O)C(Cc2ccccc2)NC(=O)c2[nH]c3ccccc3c(=O)c2C)cc1OC (stereo not given) | 98.1% (inactive)
CCN(CC)CCn1nc2c3c(cccc3c1=O)-c1ccccc1-2 | 33.9% (inactive)
COc1ccc(/C=N\NC(=O)c2cc(-c3ccc(Br)cc3)n(-c3ccc(S(N)(=O)=O)cc3)n2)cc1 | 82.5% (inactive)
Cc1ccc(Nc2ccc(Nc3ccc(C)cc3)c3c2C(=O)c2cccc(O)c2C3=O)cc1 | 82.1% (inactive)
Cc1ccc(S(=O)(=O)n2cc(CNc3ccc(N4CCOCC4=O)cc3)c3ccccc32)cc1 | 30.1% (inactive)
COc1ccc(-c2nc(SCCC(C)C)nc(N/N=C\c3cccc(Cl)c3)c2C#N)cc1 | 84.3% (inactive)
CN(C)c1ccc(/C=C/C(=O)c2cccc(Nc3nc(Nc4ccccc4)nc(Nc4ccccc4)n3)c2)cc1 | 93.9% (inactive)
COc1cc(OC)cc(C2CC(=O)Nc3c2c(C)nn3-c2nc3ccccc3[nH]2)c1 (stereo not given) | 50.2% (inactive)
NC(=N\N=C/c1ccccc1[N+](=O)[O-])/C(N)=N\N=C/c1ccccc1[N+](=O)[O-] | 109% (inactive)
CN(C)CCNc1nc2ccccc2c2c1c1c(n2Cc2ccccc2)-c2ccccc2C1=O | -74.7% (active)
Cc1ccc(C(=NN=C(N)N)c2ccc(C)cc2)cc1 | 30.8% (inactive)
O=Cc1c[nH]c2ccc(-c3csc4ccccc34)cc12 | 86.3% (inactive)
Cc1ccc(S(=O)(=O)Oc2cc(OS(=O)(=O)c3ccc(C)cc3)cc(OS(=O)(=O)c3ccc(C)cc3)c2)cc1 | 105% (inactive)
Cn1c(-c2c(N)n(Cc3cccnc3)c3nc(C#N)c(C#N)nc23)nc2ccccc21 | 78% (inactive)
O=C(NCCCNc1cc(-c2cn(-c3ccccc3)nc2-c2cccc(O)c2)ccn1)c1ccccc1 | 63.3% (inactive)
